Source: PubChem BioAssay
Most compounds without a hit are left out; they make up all but 1.8% or so of the library.
TCR act = activates T cell receptor signaling | primary human leukocytes, anti-CD3, IL-2 HTRF, 48 h | Potency, µM (series often up to 9.22 µM), without a hit: top-dose activation of IL-2 secretion, most hits filed as activators | 330,000 tested, under 10 active | AID 504894; further: % of control where 0% means no effect
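IL-2 release read by HTRF sandwich (Eu cryptate donor, d2 acceptor, 665 nm emission) after 48 hr exposure of primary human leukocytes to compound together with anti-CD3 beads in the absence of co-stimulatory signals.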
AT treatment = potential ataxia-telangiectasia treatments restoring KAP-1 phosphorylation. F2112 A-T fibroblasts, KAP-1 phosphorylation AlphaLISA; neocarzinostatin DNA damage 30 min before lysis. Potency, µM (highest dose often 57.5 µM), for inactives: at the highest dose activation, actives largely listed as activators. 320,000 tested, 0.19% active. AID 485349; further: potency means the concentration at half of the fitted maximal effect; % of control where 0% means no effect; nearly all actives have a fitted effect of over 45% in size
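hTERT-immortalized A-T patient fibroblasts (F2112), 500 cells/well in OPTI-MEM, 1% FBS, got compounds for 60 min, then NCS for 30 min at 37C. Lysates were then assayed for phospho-KAP-1 by AlphaLISA (anti-pKAP1 donor, anti-KAP1 acceptor beads), 6 hr at 25C.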
MBNL1 CUG block = blocks human MBNL1 binding to CUG repeat RNA | 280,000 tested, 0.036% active | Potency, µM (series often up to 57.5 µM), for the others: at the top dose activity change, negative = inhibition, actives largely listed as inhibitors | TR-FRET MBNL1-His/biotin-(CUG)12 binding, 665/545 ratio | AID 2675 | Q9NR56; active means well fitted inhibition curve with a large enough effect in the signal ratio, with a control signal flat, not every such curve was filed as active; inconclusive means small, poorly fitted or top-dose-only effect, or effect the other way, or a change in a side signal; inactive means no such curve, though single readings can be large or run the other way; the % refers to the signal ratio; further: potency means the concentration at half of the fitted maximal effect; on the % scale 0 is the no-effect control and ±100 the full control effect
Target sequence (Q9NR56 whole entry, looked up): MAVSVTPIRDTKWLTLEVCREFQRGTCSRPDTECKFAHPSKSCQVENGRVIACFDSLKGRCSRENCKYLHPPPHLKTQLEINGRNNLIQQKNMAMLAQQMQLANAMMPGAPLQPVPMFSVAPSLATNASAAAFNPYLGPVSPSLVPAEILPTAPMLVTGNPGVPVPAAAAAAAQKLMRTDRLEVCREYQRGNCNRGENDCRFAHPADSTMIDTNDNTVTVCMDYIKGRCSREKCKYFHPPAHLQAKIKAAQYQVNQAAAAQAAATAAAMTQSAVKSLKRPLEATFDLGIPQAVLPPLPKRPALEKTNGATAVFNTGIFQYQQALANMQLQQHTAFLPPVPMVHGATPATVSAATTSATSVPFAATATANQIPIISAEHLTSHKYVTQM
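Inhibition of protein-RNA binding appears as loss of TR-FRET between terbium anti-His antibody on MBNL1-His and streptavidin-XL665 on biotin-(CUG)12. Activity is normalized to buffer-only and uninhibited-complex controls.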
Glioma ERSR ind = induces the endoplasmic reticulum stress response in human glioma cells. Potency, µM, for inactives: at the highest dose activation, usual class: activators. U87-MG GRP78 promoter luciferase reporter, 16 h. 420,000 tested, 0.02% active; further: potency means the concentration at half of the fitted maximal effect; series mostly up to about 76 µM; % of control where 0% means no effect; nearly all actives have a fitted effect of over 35% in size
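ERSR induction read as luciferase luminescence (Bright-Glo, 10 min at room temperature) in stably transfected human U87-MG glioma cells exposed to compounds for 16 h, using GRP78 as sensor.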
Mito fusion yeast = blocks mitochondrial division or promotes mitochondrial fusion; 320,000 tested, 0.23% active; Potency, µM (series often up to 46.1 µM), for inactives: at the highest dose growth rescue (activation), actives largely listed as activators; AID 485298; S. cerevisiae fusion-defective mutant growth rescue, CellTiterGlo 48 h; further: potency means the concentration at half of the fitted maximal effect; % of control where 0% means no effect; nearly all actives have a fitted effect of over 45% in size
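Compounds are tested for their ability to restore growth of mitochondrial fusion-defective yeast strains at non-permissive 37C in YPEG medium over 48 hours. Viability is quantified by luciferase luminescence.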
ClpP mod = qHTS Assay for Activators of ClpP | purified B. subtilis ClpP, FRET peptide cleavage, 20 min | Potency, µM (doses to about 57.5 µM), for inactives: at the top dose activity change, negative = active | 340,000 tested, 1.9% active; active means well fitted falling curve with a large enough effect; inconclusive means small, poorly fitted or top-dose-only effect; inactive means no such curve, though single readings can be large or run the other way; further: potency means the concentration at half of the fitted maximal effect; the source files actives as falling curves though it sought activators and does not explain the sign; nearly all actives have a fitted effect of over 65% in size
Target sequence (P80244 whole entry, looked up): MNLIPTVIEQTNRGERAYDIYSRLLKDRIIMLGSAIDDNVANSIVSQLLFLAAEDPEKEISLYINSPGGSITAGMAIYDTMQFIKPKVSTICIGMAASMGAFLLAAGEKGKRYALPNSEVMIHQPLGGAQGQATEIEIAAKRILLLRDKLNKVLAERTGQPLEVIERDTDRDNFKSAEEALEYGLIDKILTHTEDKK
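ClpP 10 microg/mL final, pH 8 Tris/KCl buffer with BSA, glycerol, Tween-20; compound pinned in; FRET-FV substrate; RT 20 min; Ex320/Em430; ΔFRET vs ADEP 5.8 microM, DMSO, no enzyme.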
The depositor's hits bear a star; ! = repeats disagree; [ ] = another dose, or the depositor's remark. Unless noted, the call rests on the fitted dose curve; in most records, active means well fitted curve in the direction sought with a large enough effect; inconclusive means small, poorly fitted or top-dose-only effect, or another doubt; inactive means no such curve, though single readings can be large; an effect the other way counts as inactive or inconclusive.

How did COc1ccc(N(C(=O)c2ccco2)S(=O)(=O)c2cc(OC)ccc2OC)cc1 do in these assays?
TCR act: 0%; AT treatment: -2%; MBNL1 CUG block: -5%; Glioma ERSR ind: 40µM*; Mito fusion yeast: 15%; ClpP mod: 0%

What do the screens show for `COc1ccc(-c2cc(C#N)nc(Cl)n2)cc1`?
TCR act: 1%; AT treatment: 39%; MBNL1 CUG block: 13%; Glioma ERSR ind: -8%; Mito fusion yeast: -7%; ClpP mod: 0%

How did Clc1ccc(N2CCN(Cc3nnc(-c4ccc5c(c4)OCO5)o3)CC2)cc1 do in these assays?
Glioma ERSR ind: -4%; ClpP mod: -11%

How did Cc1ccc(C2NC(=O)c3c(sc4c3CCN(C)C4)N2)s1 (stereo unspecified) do in these assays?
TCR act: 10%; AT treatment: 6%; MBNL1 CUG block: inconclusive; Glioma ERSR ind: 4%; Mito fusion yeast: 2%; ClpP mod: 25µM*

How did Nc1c(S(=O)(=O)c2cccc(Cl)c2)c2nc3ccccc3nc2n1CCN1CCOCC1 do in these assays?
TCR act: -3%; AT treatment: 17%; MBNL1 CUG block: 4%; Glioma ERSR ind: -3%; Mito fusion yeast: 7%; ClpP mod: 32µM*

How did O=C(Nc1cccnc1)c1sc(Nc2ccccc2F)nc1-c1ccccc1 do in these assays?
TCR act: 5%; AT treatment: -3%; MBNL1 CUG block: 4%; Glioma ERSR ind: -4%; Mito fusion yeast: -4%; ClpP mod: 18µM*

What do the screens show for `CCOc1ccc(CC(=O)N2CCc3cc(OC)c(OC)cc3C2COc2ccc3c(C)cc(=O)oc3c2)cc1` (stereo unspecified)?
Glioma ERSR ind: -3%; ClpP mod: 12%

How did COc1ccc(NC(=O)CSC2=C(C#N)C(c3ccco3)C(C(=O)Nc3nc4ccccc4s3)=C(C)N2)cc1 (stereo unspecified) do in these assays?
TCR act: -3%; Glioma ERSR ind: -2%; ClpP mod: 22µM*

How did COc1cccc2sc(Nc3nnc(-c4ccc(F)cc4)o3)nc12 do in these assays?
TCR act: 2%; AT treatment: -6%; MBNL1 CUG block: 5%; Glioma ERSR ind: 0%; Mito fusion yeast: 13%; ClpP mod: 4%

What do the screens show for `OC(Cc1ccc2ccccc2n1)c1c(Cl)cccc1Cl` (stereo unspecified)?
Glioma ERSR ind: 1%; ClpP mod: 0%

How did Nc1ccc2c(c1)[nH]c(=O)c1ccccc12 do in these assays?
TCR act: -7%; Glioma ERSR ind: -3%; ClpP mod: 20µM*

How did COc1cc2[nH]c(=O)n(CCCCCC(=O)N3CC=C(c4ccccc4)CC3)c(=O)c2cc1OC do in these assays?
TCR act: 2%; MBNL1 CUG block: 2%; Glioma ERSR ind: -7%; Mito fusion yeast: -4%; ClpP mod: 18µM*

Results for O=C(NCCc1ccccc1)c1ccc2nc3cc(Cl)ccc3c(=O)n2c1 ?
TCR act: -1%; AT treatment: 6%; MBNL1 CUG block: 3%; Glioma ERSR ind: -2%; Mito fusion yeast: -1%; ClpP mod: -13%

Results for O=c1c2[nH]c3ccc(Cl)cc3c2ncn1CCN1CCCCC1 ?
TCR act: -15%; AT treatment: 28µM*; MBNL1 CUG block: -3%; Glioma ERSR ind: -2%; Mito fusion yeast: 2%; ClpP mod: -12%

Results for CC(C)(C)c1ccc(S(=O)(=O)/C=C/C#N)cc1 ?
Glioma ERSR ind: inconclusive; Mito fusion yeast: -31%; ClpP mod: 1%

What do the screens show for `CC1(C)CC2(CCCN(C(=S)Nc3ccccc3)C2)CCO1` (stereo unspecified)?
TCR act: -4%; AT treatment: 20µM*; MBNL1 CUG block: 0%; Glioma ERSR ind: 1%; Mito fusion yeast: -4%; ClpP mod: -1%

How did CCOc1cccc(C(=O)NC2CCCCC2)c1 do in these assays?
TCR act: -18%; AT treatment: 16%; MBNL1 CUG block: 7%; Glioma ERSR ind: 9%; Mito fusion yeast: 0%; ClpP mod: 0%

Results for COC(=O)c1sccc1-c1ccc(/C=N/OC(=O)c2ccccc2)o1 ?
TCR act: -3%; AT treatment: -10%; MBNL1 CUG block: 32%; Glioma ERSR ind: 11%; Mito fusion yeast: 2%; ClpP mod: 32µM*

What do the screens show for `Cc1cccc(-c2nnc(NC(=O)c3cccs3)s2)c1`?
TCR act: 2%; AT treatment: -3%; MBNL1 CUG block: 33%; Glioma ERSR ind: 5%; Mito fusion yeast: 1%; ClpP mod: 3%

What do the screens show for `CN(C(=O)COC(=O)c1ccc2c(c1)OCO2)C1CCCCC1`?
TCR act: -3%[46.1 µM]; AT treatment: 5%; Glioma ERSR ind: 4%

How did CCC1=C[C@@H]2CN(C1)Cc1c([nH]c3ccccc13)[C@@](C(=O)OC)(c1cc3c(cc1OC)N(C)[C@H]1[C@@](O)(C(=O)OC)[C@H](OC(C)=O)[C@]4(CC)C=CCN5CC[C@]31[C@@H]54)C2 do in these assays?
Glioma ERSR ind: -4%; ClpP mod: 1%

What do the screens show for `O=C1NC(c2ccc3c(c2)OCO3)Nc2ccccc21` (stereo unspecified)?
TCR act: 4%; AT treatment: -2%; MBNL1 CUG block: -2%; Glioma ERSR ind: 9%; Mito fusion yeast: 5%; ClpP mod: 32µM*

How did Cc1cc(C)n2nc(C(=O)NCc3ccccc3)cc2n1 do in these assays?
TCR act: 1%; AT treatment: 13%; MBNL1 CUG block: -5%; Glioma ERSR ind: -3%; Mito fusion yeast: -2%; ClpP mod: 25µM*

How did COc1ccc(-c2nc3cnc(Oc4cccc(Cl)c4)nc3n(CCC#N)c2=O)cc1 do in these assays?
Glioma ERSR ind: -5%

Results for CC(C)Cc1nc2cc(NS(=O)(=O)N(C)C)cc(C(=O)N3CCc4ccccc4C3)c2n1C ?
Glioma ERSR ind: 6%

Results for CCCn1c(-c2ccc(OC)cc2)nc2nc3ccccc3nc21 ?
AT treatment: 10%; MBNL1 CUG block: 27%; Glioma ERSR ind: 0%; Mito fusion yeast: 3%; ClpP mod: 28µM*

What do the screens show for `Cc1ccc2cc(C#N)c(NCCNC(=O)C3CCC3)nc2c1C`?
TCR act: -22%; AT treatment: 14%; MBNL1 CUG block: 3%; Glioma ERSR ind: -4%; Mito fusion yeast: 6%; ClpP mod: 16µM*

How did COc1ccc(-c2noc(-c3ccc(Cl)cc3[N+](=O)[O-])n2)cc1OC do in these assays?
TCR act: 2%[46.1 µM]; AT treatment: 23%; Glioma ERSR ind: 0%; Mito fusion yeast: 0%; ClpP mod: 28µM*

Results for Cc1ccc(/C=C/c2ccc(=O)n(Cc3ccccc3Cl)n2)cc1 ?
TCR act: 0%; AT treatment: -2%; MBNL1 CUG block: 1%; Glioma ERSR ind: 8%; Mito fusion yeast: inconclusive; ClpP mod: 28µM*

What do the screens show for `CNc1ccc(C=C2C=CC=C2)cc1`?
Glioma ERSR ind: 5%; ClpP mod: -3%
